The values below come from PubChem BioAssay (Tox21).

Molecules are shown by their SMILES. Results filed as inconclusive are left out. Activity calls are given as the source filed them. Calls come from the whole dose curve; as a rule, active = well fitted inhibition curve with a large enough effect in the repeat runs; inconclusive = weak or mixed curves; inactive = flat fitted curve, though single readings scatter.
% is set by controls: 0 for no effect and ±100 for the full control effect; potency is the fitted concentration of half-maximal effect.

The nature of the assay: qHTS assay to identify small molecule HDAC inhibitors (AID 1259364). For activity change, negative = inhibition: top concentration of the series differs between compounds. Note: nearly all actives have a fitted effect of over 45% in size. Conditions: HCT-116 HDAC-Glo I/II luminescence, 2 h; series mostly up to 92.4 µM; activity change, negative = inhibition: at the top concentration. The source says: U.S. Tox21 Program National Center for Advancing Translational Sciences [NCATS] NIH Chemical Genomics Center [NCGC] U.S. Environmental Protection Agency [EPA] National Institutes of Environmental Health Sciences [NIEHS] National Toxicology Program [NTP] U.S. Food and Drug Administration [FDA] Tox21 Assay Overview: Histone deacetylases (HDACs) are a group of epigenetic enzymes that regulate gene expression by histone deacetylation. HDACs are capable of introducing epigenetic modifications and such aberrations contribute to the onset and progression of several human diseases, thus making HDACs a popular therapeutic target. For identifying endogenous class I/II HDAC inhibitors a homogenous, luminogenic HDAC I/II cell based assay was used to measure the relative activity of class I and II HDACs from cells. Wild type HCT-116 cells were used to screen Tox21 libraries for identifying class I/II HDAC inhibitors.
Tox21 Assay Protocol Summary: HCT-116 cells were dispensed at 1,500 per well in 5uL of culture medium into white solid bottom 1536-well plates (Greiner Bio-One, Monroe, NC) using a Multidrop Combi (Thermo Scientific, Waltham, MA) dispenser. The assay plates were incubated at 37 C and 5% CO2 for an overnight, and then 23nL of compounds dissolved in DMSO and positive control were transferred using a Pintool station (Wako, San Diego, CA). The assay plates were incubated at 37C and 5% CO2 for 2hr. After compound treatment, 4uL of HDAC-Glo reagent (Promega Corporation, Madison, WI) was added to each well of the assay plates using Flying Reagent Dispenser (FRD, Aurora Discovery, San Diego, CA) and incubated the assay plates at room temperature for 30min. The luminescence signal was quantified using a ViewLux plate reader (Perkin Elmer, Shelton, CT).
A general note: Quantitative high-throughput screening tests each substance at several concentrations.
Consider `BrCC1CO1` (stereo not given), for which the “activity change, negative = inhibition” value was 0.901% (inactive).

Consider `CCC1(c2ccccc2)C(=O)N(COC)C(=O)N(COC)C1=O`, for which the “activity change, negative = inhibition” value was 15.4% [at 42.5 µM] (inactive).

With `CCCCCCCC(=O)Cl`, the “activity change, negative = inhibition” value was -1.85% (inactive).

On to `ClCCCCCCCl`, for which the “activity change, negative = inhibition” value was -0.566% (inactive).

Take `COc1ccccc1OC`: the “activity change, negative = inhibition” value was 3.93% (inactive).

Regarding `C[C@@H](N)[C@@H](O)c1ccccc1`, the “activity change, negative = inhibition” value was 2.45% [at 42.5 µM] (inactive).

As to `O=c1[nH]oc2c1CCNC2`, the “activity change, negative = inhibition” value is 0.274% [at 42.5 µM] (inactive).

Consider `ClCCN1CCCC1`, for which the “activity change, negative = inhibition” value is 5.25% [at 42.5 µM] (inactive).

As for `C=CC(=O)OCCN(C)C`, the “activity change, negative = inhibition” value was 1.18% (inactive).

Take `CCOP(=O)(CN(CCO)CCO)OCC`: the “activity change, negative = inhibition” value was 9.91% (inactive).

For `CC(=O)OCC1=C(C(=O)O)N2C(=O)[C@@H](N)[C@H]2SC1`, the activity change, negative = inhibition is -0.068% [at 19 µM] (inactive).

As for `C=C(C)[C@H]1CN[C@H](C(=O)O)[C@H]1CC(=O)O`, the “activity change, negative = inhibition” value was -5.41% [at 42.5 µM] (inactive).

Turning to `O=[N+]([O-])CCO`, the “activity change, negative = inhibition” value was 0.573% (inactive).

Turning to `NNCc1ccccc1`, the Potency was 11.1 µM (active).

As for `C/C=C/CC#N`, the “activity change, negative = inhibition” value is 10.4% (inactive).

On to `CC(C)(C)C(=O)C(Cl)Cl`, for which the “activity change, negative = inhibition” value was 2.56% (inactive).

In the case of `CC[C@H](O)C(C[C@H](C)N(C)C)(c1ccccc1)c1ccccc1`, the “activity change, negative = inhibition” value is 4.66% (inactive).

For the compound `O=c1[nH]c2ccccc2n1C1CCNCC1`, the “activity change, negative = inhibition” value was -0.252% [at 42.5 µM] (inactive).

In the case of `[P]#[In]`, the “activity change, negative = inhibition” value was -3.36% (inactive).

With `CCCCCCCCSC(=O)Oc1cc(Cl)nnc1-c1ccccc1`, the “activity change, negative = inhibition” value was -5.87% (inactive).

As to `CC(C)(O)C(Cl)(Cl)Cl`, the “activity change, negative = inhibition” value was -0.0455% [at 42.5 µM] (inactive).

Take `Cc1cccc2sc3nncn3c12`: the “activity change, negative = inhibition” value is -2.81% (inactive).

In the case of `Cc1ccc2c(c1)C1CN(C)CCC1N2` (stereo not given), the activity change, negative = inhibition was -0.403% [at 19 µM] (inactive).

As to `CS(=O)(=O)Cl`, the “activity change, negative = inhibition” value was 2.15% (inactive).

For `CCC1(CC)C(=O)C=CNC1=O`, the “activity change, negative = inhibition” value is -3.12% [at 42.5 µM] (inactive).

Take `CN=CNc1ccc(C)cc1C`: the “activity change, negative = inhibition” value is 3.48% (inactive).

As to `COc1ccc2c(C(=O)c3ccc(Cl)cc3)c(C)n(CC(=O)O)c2c1`, the “activity change, negative = inhibition” value is -0.82% [at 42.5 µM] (inactive).

Take `CN(C)C(=O)Oc1cc(OC(=O)N(C)C)cc(C(O)CNC(C)(C)C)c1` (stereo not given): the “activity change, negative = inhibition” value was 1.49% [at 42.5 µM] (inactive).

`COc1cccc(C=O)c1`: the “activity change, negative = inhibition” value is 4.76% (inactive).

Regarding `CCCOC(=O)Cc1ccc(OCC(=O)N(CC)CC)c(OC)c1`, the “activity change, negative = inhibition” value was -1.45% [at 42.5 µM] (inactive).

`CNC(=O)NC(O)C(Cl)(Cl)Cl` (stereo not given): the “activity change, negative = inhibition” value is -19.8% [at 42.5 µM] (inactive).

Take `CC[C@H](N)c1ccccc1`: the “activity change, negative = inhibition” value is -1.48% (inactive).

`S=C=S`: the “activity change, negative = inhibition” value was 1.91% (inactive).

For `CCNc1nc(Cl)nc(NC(C)(C)C)n1`, the “activity change, negative = inhibition” value was 3.18% (inactive).

On to `CC[C@@H](CO)NC(=O)[C@@H]1C=C2c3cccc4c3c(cn4C)C[C@H]2N(C)C1`, for which the “activity change, negative = inhibition” value is 9.49% [at 42.5 µM] (inactive).

`CC(C)NCC(O)c1ccc([N+](=O)[O-])cc1` (stereo not given): the “activity change, negative = inhibition” value is 1.39% [at 42.5 µM] (inactive).

In the case of `OP(O)c1ccccc1`, the “activity change, negative = inhibition” value was 3.89% (inactive).

For `ClCC1CO1` (stereo not given), the “activity change, negative = inhibition” value was 1.6% (inactive).

Turning to `CCCOC(=O)c1cncn1C(C)c1ccccc1` (stereo not given), the “activity change, negative = inhibition” value is -0.496% [at 42.5 µM] (inactive).

As to `CC(C)[N+](C)(CCC(C(N)=O)(c1ccccc1)c1ccccc1)C(C)C`, the “activity change, negative = inhibition” value is -11.3% [at 42.5 µM] (inactive).
